Data on 22 compounds can be found in PubChem BioAssay (EPA / NIEHS).

Molecules are shown by their SMILES. Active and inactive are the calls of the source. How the source made its calls: active means hit-call score of the fitted dose curve at least 0.9, where 1 is the maximum; inactive means score below 0.9.

Read-out in the experiment: TIMP metallopeptidase inhibitor 1 (TIMP1), TIMP1 (gene 7076)
As to the kind of experiment: BSK_MyoF_TIMP1: BioMAP Diversity Plus: MyoF Assay for TIMP metallopeptidase inhibitor 1 (TIMP1) Biomarker Activity (AID 2284269). The conditions noted are these: primary human lung fibroblasts. An outline of the steps:
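Primary human lung fibroblasts, MyoF multiplex system; chemical exposure 24 h; TIMP-1 by ELISA; positive fitting direction vs DMSO control.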
For `CCCCCC(C=O)=Cc1ccccc1`, the result was inactive. For the compound `CSCCC=O`, the result was inactive. A word on the AC50: it is the concentration at which the activity in the assay is half-maximal. Regarding `COc1ccc(OC)c(N=Nc2c(O)ccc3ccccc23)c1`, the AC50 was 3.12 µM (active). On to `COc1ccc(CCN2CCC(Nc3nc4ccccc4n3Cc3ccc(F)cc3)CC2)cc1`, for which the result was inactive. For the compound `C=C(C)[C@H]1CC=C(C)C(=O)C1`, the result was inactive. For `O=C1OC[C@H](Cc2cccc(O)c2)[C@H]1Cc1cccc(O)c1`, the outcome was inactive.

With `CCN(CC)C(=O)N(CC)CC`, the result was inactive. Take `O=C1c2ccccc2C(=O)c2c(O)ccc(O)c21`: the result was inactive. As to `CC(=O)Nc1ccc(C(=O)CCl)cc1`, the AC50 was 34.5 µM (active). Turning to `CC(C)(C)CC(C)(C)c1ccc(OCCOCC[N+](C)(C)Cc2ccccc2)cc1`, the AC50 is 5 µM (active). Regarding `c1ccc(Oc2ccccc2)cc1`, the outcome was inactive. Regarding `CC1(C)C2=CCCC(C)(C)[C@]23CC[C@H]1C3`, the result was inactive. As for `CCC(C)c1cc([N+](=O)[O-])cc([N+](=O)[O-])c1OC(=O)OC(C)C` (configuration not stated), the AC50 is 13.6 µM (active). Turning to `CCCCCCCCCCCCCCCC(=O)OC/C=C(C)/C=C/C=C(C)/C=C/C1=C(C)CCCC1(C)C`, the outcome was inactive.

As for `COc1cc(Cl)c(OC)cc1N`, the outcome was inactive. Consider `CC=Cc1ccc(OCC)c(O)c1`, for which the outcome was inactive.

For `CC(C)(N=C=O)c1cccc(C(C)(C)N=C=O)c1`, the outcome was inactive.

In the case of `C=C(C)C(=O)OCCOCCOCCOCCOC(=O)C(=C)C`, the outcome was inactive.

As for `Oc1c(Cl)cc(Cl)c(Cl)c1Cc1c(O)c(Cl)cc(Cl)c1Cl`, the AC50 was 1.07 µM (active). Turning to `c1ccc2cc(Nc3ccc(Nc4ccc5ccccc5c4)cc3)ccc2c1`, the outcome was inactive. On the same count and under the same terms, the value for `O=C1OC2(c3ccccc31)c1ccc(O)c(Br)c1Oc1c2ccc(O)c1Br` was “inactive”. Regarding `CN(c1nccc(=O)[nH]1)C1CCN(c2nc3ccccc3n2Cc2ccc(F)cc2)CC1`, the outcome was inactive.
